# Test results as given in the supplement of paper PMC4466140.
# Columns and labels:
# Experiment in all cases: SPOT peptide array binding signal intensity (averaged, normalized) (arbitrary units (background-subtracted, floor 0; scale differs between SH3 domains)); higher = stronger binding of the SH3 domain to the peptide
# [1] = biological target: AgAbp1
# How it was run: (§1)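 The binding signal is the normalized, background-subtracted spot intensity averaged over replicates; its arbitrary units differ between domains. It was obtained by incubating 10 μg/ml GST-fused SH3 domains from four yeast species overnight at 4°C in TBS-based blocking buffer on cellulose membranes with synthetic 15-mer peptides, cysteines replaced by serines, then detecting with anti-GST antibody, HRP anti-mouse secondary and luminol.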
# [2] = biological target: AgBbc1
# How it was run: as §1
# [3] = biological target: AgBem1-D1
# How it was run: as §1
# [4] = biological target: AgBzz1-D1
# How it was run: as §1
# [5] = biological target: AgBzz1-D2
# How it was run: as §1
# [6] = biological target: AgCyk3
# How it was run: as §1
# [7] = biological target: AgFus1
# How it was run: as §1
# [8] = biological target: AgHof1
# How it was run: as §1
# [9] = biological target: AgHse1
# How it was run: as §1
# [10] = biological target: AgLsb1
# How it was run: as §1
# [11] = biological target: AgLsb4
# How it was run: as §1
# [12] = biological target: AgMyo5
# How it was run: as §1
# [13] = biological target: AgNbp2
# How it was run: as §1
# [14] = biological target: AgRvs167
# How it was run: as §1
# [15] = biological target: AgSho1
# How it was run: as §1
# [16] = biological target: AgSla1-D1-D2
# How it was run: as §1
# [17] = biological target: AgSla1-D3
# How it was run: as §1
# [18] = biological target: CaAbp1-D1
# How it was run: as §1
# [19] = biological target: CaAbp1-D2
# How it was run: as §1
# [20] = biological target: CaBbc1
# How it was run: as §1
# [21] = biological target: CaBem1-D1
# How it was run: as §1
# [22] = biological target: CaBzz1-D1
# How it was run: as §1
# [23] = biological target: CaBzz1-D2
# How it was run: as §1
# [24] = biological target: CaCyk3
# How it was run: as §1
# [25] = biological target: CaFus1
# How it was run: as §1
# [26] = biological target: CaHof1
# How it was run: as §1
# [27] = biological target: CaHse1
# How it was run: as §1
# [28] = biological target: CaLsb1
# How it was run: as §1
# [29] = biological target: CaLsb4
# How it was run: as §1
# [30] = biological target: CaMyo5
# How it was run: as §1
# [31] = biological target: CaNbp2
# How it was run: as §1
# [32] = biological target: CaRvs167
# How it was run: as §1
# [33] = biological target: CaRvs167-3
# How it was run: as §1
# [34] = biological target: CaSho1
# How it was run: as §1
# [35] = biological target: CaSla1-D1-D2
# How it was run: as §1
# [36] = biological target: CaSla1-D3
# How it was run: as §1
# [37] = biological target: ScAbp1
# How it was run: as §1
# [38] = biological target: ScBbc1
# How it was run: as §1
# [39] = biological target: ScBem1-D1
# How it was run: as §1
# [40] = biological target: ScBzz1-D1
# How it was run: as §1
# [41] = biological target: ScBzz1-D2
# How it was run: as §1
# [42] = biological target: ScCyk3
# How it was run: as §1
# [43] = biological target: ScFus1
# How it was run: as §1
# [44] = biological target: ScHof1
# How it was run: as §1
# [45] = biological target: ScHse1
# How it was run: as §1
# [46] = biological target: ScLsb1
# How it was run: as §1
# [47] = biological target: ScLsb2
# How it was run: as §1
# [48] = biological target: ScLsb3
# How it was run: as §1
# [49] = biological target: ScLsb4
# How it was run: as §1
# [50] = biological target: ScMyo3
# How it was run: as §1
# [51] = biological target: ScMyo5
# How it was run: as §1
# [52] = biological target: ScNbp2
# How it was run: as §1
# [53] = biological target: ScPex13
# How it was run: as §1
# [54] = biological target: ScRvs167
# How it was run: as §1
# [55] = biological target: ScSho1
# How it was run: as §1
# [56] = biological target: ScSla1-D1-D2
# How it was run: as §1
# [57] = biological target: ScSla1-D3
# How it was run: as §1
# [58] = biological target: SpAbp1-D1
# How it was run: as §1
# [59] = biological target: SpBbc1
# How it was run: as §1
# [60] = biological target: SpBzz1-D1
# How it was run: as §1
# [61] = biological target: SpBzz1-D2
# How it was run: as §1
# [62] = biological target: SpCyk3
# How it was run: as §1
# [63] = biological target: SpHof1
# How it was run: as §1
# [64] = biological target: SpHof1-2
# How it was run: as §1
# [65] = biological target: SpHof1-3
# How it was run: as §1
# [66] = biological target: SpHse1
# How it was run: as §1
# [67] = biological target: SpLsb1
# How it was run: as §1
# [68] = biological target: SpLsb4
# How it was run: as §1
# [69] = biological target: SpMyo1
# How it was run: as §1
# [70] = biological target: SpNbp2
# How it was run: as §1
# [71] = biological target: SpPex13
# How it was run: as §1
# [72] = biological target: SpRvs167
# How it was run: as §1
# [73] = biological target: SpSla1-D1-D2
# How it was run: as §1
# [74] = biological target: SpSla1-D3
# How it was run: as §1
binder,measurement,setting,value
KDKSRPPRPPPKPLH,SPOT peptide array binding signal intensity,[1],917
same,SPOT peptide array binding signal intensity,[2],282
same,SPOT peptide array binding signal intensity,[3],30
same,SPOT peptide array binding signal intensity,[4],257
same,SPOT peptide array binding signal intensity,[5],119
same,SPOT peptide array binding signal intensity,[6],≤ 0
same,SPOT peptide array binding signal intensity,[7],≤ 0
same,SPOT peptide array binding signal intensity,[8],55.8
same,SPOT peptide array binding signal intensity,[9],27
same,SPOT peptide array binding signal intensity,[10],7.5
same,SPOT peptide array binding signal intensity,[11],11.5
same,SPOT peptide array binding signal intensity,[12],≤ 0
same,SPOT peptide array binding signal intensity,[13],138
same,SPOT peptide array binding signal intensity,[14],1.33
same,SPOT peptide array binding signal intensity,[15],71.5
same,SPOT peptide array binding signal intensity,[16],≤ 0
same,SPOT peptide array binding signal intensity,[17],7.5
same,SPOT peptide array binding signal intensity,[18],298
same,SPOT peptide array binding signal intensity,[19],780
same,SPOT peptide array binding signal intensity,[20],240
same,SPOT peptide array binding signal intensity,[21],382
same,SPOT peptide array binding signal intensity,[22],3930
same,SPOT peptide array binding signal intensity,[23],748
same,SPOT peptide array binding signal intensity,[24],23.5
same,SPOT peptide array binding signal intensity,[25],≤ 0
same,SPOT peptide array binding signal intensity,[26],≤ 0
same,SPOT peptide array binding signal intensity,[27],67
same,SPOT peptide array binding signal intensity,[28],0.5
same,SPOT peptide array binding signal intensity,[29],158
same,SPOT peptide array binding signal intensity,[30],≤ 0
same,SPOT peptide array binding signal intensity,[31],88.5
same,SPOT peptide array binding signal intensity,[32],8.67
same,SPOT peptide array binding signal intensity,[33],0.5
same,SPOT peptide array binding signal intensity,[34],≤ 0
same,SPOT peptide array binding signal intensity,[35],602
same,SPOT peptide array binding signal intensity,[36],21.5
same,SPOT peptide array binding signal intensity,[37],670
same,SPOT peptide array binding signal intensity,[38],8.5
same,SPOT peptide array binding signal intensity,[39],≤ 0
same,SPOT peptide array binding signal intensity,[40],123
same,SPOT peptide array binding signal intensity,[41],≤ 0
same,SPOT peptide array binding signal intensity,[42],≤ 0
same,SPOT peptide array binding signal intensity,[43],≤ 0
same,SPOT peptide array binding signal intensity,[44],≤ 0
same,SPOT peptide array binding signal intensity,[45],24
same,SPOT peptide array binding signal intensity,[46],121
same,SPOT peptide array binding signal intensity,[47],1
same,SPOT peptide array binding signal intensity,[48],1930
same,SPOT peptide array binding signal intensity,[49],15.5
same,SPOT peptide array binding signal intensity,[50],29.5
same,SPOT peptide array binding signal intensity,[51],49.5
same,SPOT peptide array binding signal intensity,[52],305
same,SPOT peptide array binding signal intensity,[53],103
same,SPOT peptide array binding signal intensity,[54],45
same,SPOT peptide array binding signal intensity,[55],171
same,SPOT peptide array binding signal intensity,[56],266
same,SPOT peptide array binding signal intensity,[57],11.5
same,SPOT peptide array binding signal intensity,[58],528
same,SPOT peptide array binding signal intensity,[59],≤ 0
same,SPOT peptide array binding signal intensity,[60],366
same,SPOT peptide array binding signal intensity,[61],16.8
same,SPOT peptide array binding signal intensity,[62],1
same,SPOT peptide array binding signal intensity,[63],≤ 0
same,SPOT peptide array binding signal intensity,[64],≤ 0
same,SPOT peptide array binding signal intensity,[65],75.5
same,SPOT peptide array binding signal intensity,[66],21.5
same,SPOT peptide array binding signal intensity,[67],484
same,SPOT peptide array binding signal intensity,[68],670
same,SPOT peptide array binding signal intensity,[69],277
same,SPOT peptide array binding signal intensity,[70],13.5
same,SPOT peptide array binding signal intensity,[71],≤ 0
same,SPOT peptide array binding signal intensity,[72],129
same,SPOT peptide array binding signal intensity,[73],≤ 0
same,SPOT peptide array binding signal intensity,[74],3
